Laboratory results published in PubChem BioAssay (NCI).
This is part of a sample that, as a whole, favours compounds with a hit. Of some 79,000 tested, about 15% had one in any assay. Unmarked numbers belong to inactive results. Cut-off read from the data, not from the text of the source: active = growth inhibition above about 70%; inactive = the rest.

experiment: NCI Yeast Anticancer Drug Screen. Data for the cln2 rad14 strain (AID 165);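 note: 0% = growth equal to vehicle treated cultures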; settings: S. cerevisiae cln2 rad14 strain, at 50.0 µM, active compounds read high
How it was run: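 The screen exposed genetically defined yeast (cln2 rad14) to test compounds and scored growth inhibition relative to vehicle-treated controls.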

With `COc1ccc2nc(NC(=O)C(=O)C(C#N)c3ccc(CC#N)cc3)sc2c1` (stereo not drawn) as the molecule, how does the growth inhibition read?
Its growth inhibition is -4.85%.

Which growth inhibition does the source give for `O=C(c1cccc(Cl)c1)c1cccc2ccccc12` here?
Its growth inhibition is -37%.

For `CN=C1N[N+]2=CCCCC2S1` (stereo not drawn), which growth inhibition is on record?
Its growth inhibition is 0.75%.

With `CC(=O)NC1=NC(=O)/C(=C/Cc2cccs2)N1C` as the molecule, how does the growth inhibition read?
Its growth inhibition is -5.55%.

With `CC(=O)[C@H]1CC[C@H]2[C@@H]3CC[C@H]4C[C@@H](OC(c5ccccc5)(c5ccccc5)c5ccccc5)CC[C@]4(C)[C@H]3CC[C@]12C` as the molecule, how does the growth inhibition read?
Its growth inhibition is -3.95%.

For `Cc1nn(C(=O)c2ccccn2)c(-c2ccccc2)c1N=Nc1ccc(S(=O)(=O)Nc2ncccn2)cc1`, which growth inhibition is on record?
The growth inhibition was 12.5%.

For `c1ccc(-c2nc3c(N4CCOCC4)ncnc3o2)cc1`, which growth inhibition is on record?
Its growth inhibition is -2.55%.

With `CC(=O)Nc1cc(F)c(N=Nc2ccc([N+](=O)[O-])cc2)c(F)c1` as the molecule, how does the growth inhibition read?
Its growth inhibition is -38.2%.

For `CCCCCCCCCCOc1ccc(OCCCCCCCCC)cc1`, which growth inhibition is on record?
Its growth inhibition is -45%.

For `O=C1OC2=C(CCCCC2)C(N2CCCCC2)C12SCCCS2` (stereo not drawn), which growth inhibition is on record?
Its growth inhibition is -17.3%.

Which growth inhibition does the source give for `O=C(CSSCC(=O)Nc1ccccc1O)Nc1ccccc1O` here?
Its growth inhibition is -24.1%.

For `COc1ccc(/C=C2/C[N+](C)(C)C/C(=C/c3ccc(OC)cc3)C2=O)cc1`, which growth inhibition is on record?
The growth inhibition was 6.15%.

Which growth inhibition does the source give for `Nc1nc2c(C(=O)c3ccco3)nnn2c2cccc(Cl)c12` here?
The growth inhibition was 11.2%.

With `Nc1cc(S(=O)(=O)O)nc(N)[n+]1[O-]` as the molecule, how does the growth inhibition read?
The growth inhibition was -36.3%.

With `c1cc(CCc2ccncc2)ccn1` as the molecule, how does the growth inhibition read?
The growth inhibition was 3.6%.

Which growth inhibition does the source give for `CN(C)CCn1c(CO)nc2c1c(=O)n(C)c(=O)n2C` here?
The growth inhibition was -15.2%.

For `CC(C)=CCC(C)C`, which growth inhibition is on record?
Its growth inhibition is 7.9%.

For `COc1ccc(/C=C\c2cc(OC)c(OC)c(OC)c2)cc1OC(=O)CC(N)C(=O)O` (stereo not drawn), which growth inhibition is on record?
Its growth inhibition is -6.65%.

Which growth inhibition does the source give for `Cc1ccc(S(=O)(=O)CCC(=O)c2ccc([N+](=O)[O-])cc2)cc1` here?
The growth inhibition was 6.65%.

For `CC1CCC(C(=O)O)CC1` (stereo not drawn), which growth inhibition is on record?
The growth inhibition was 21.8%.

Which growth inhibition does the source give for `COc1ccc(C)c2c1CCCC2` here?
The growth inhibition was -60.2%.

Which growth inhibition does the source give for `O=C(N/C(=C\c1ccccc1)C1Nc2ccccc2C(=O)O1)c1ccccc1` (stereo not drawn) here?
Its growth inhibition is -17.2%.

With `Nc1cc(Br)cc2c1-c1ccc(Br)cc1C2=O` as the molecule, how does the growth inhibition read?
The growth inhibition was -54.9%.

experiment: NCI Yeast Anticancer Drug Screen. Data for the bub3 strain (AID 167); settings: S. cerevisiae bub3 mutant strain, at 50.0 µM, active compounds read high
How it was run: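 Compounds were applied to a genetically altered yeast strain carrying a cell-cycle control defect. Growth inhibition was scored against vehicle-treated controls.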

For `O=C1c2cccc([N+](=O)[O-])c2C(=O)c2cccc(Cl)c21`, which growth inhibition is on record?
Its growth inhibition is 32.5%.

For `CCOC(=O)C(Cc1ccc(Cl)cc1)(Cc1ccc(Cl)cc1)C(=O)OCC`, which growth inhibition is on record?
Its growth inhibition is -15.8%.

Which growth inhibition does the source give for `Cc1cc(Cl)ccc1NC(=O)/C(=N\NC(C)(C)C)C(C#N)c1nc(-c2ccc([N+](=O)[O-])cc2)cs1` (stereo not drawn) here?
The growth inhibition was 4.25%.

With `COC(=O)CCc1ccc(NC(=O)OC)cc1` as the molecule, how does the growth inhibition read?
The growth inhibition was 14.8%.

With `CC/C(C)=N/NC(=O)c1ccc([N+](=O)[O-])cc1` as the molecule, how does the growth inhibition read?
The growth inhibition was 0.95%.

Which growth inhibition does the source give for `COc1cnnc2ccccc12` here?
Its growth inhibition is -0.9%.

For `CC/C(C)=N/NS(C)(=O)=O`, which growth inhibition is on record?
The growth inhibition was -44.8%.

With `CNn1c(C)n[nH]c1=O` as the molecule, how does the growth inhibition read?
Its growth inhibition is 3.4%.

With `O=C(NN1C(=O)C(Cl)C1c1ccccc1Cl)c1ccccc1O` (stereo not drawn) as the molecule, how does the growth inhibition read?
Its growth inhibition is -21%.

For `c1ccc2cc(N3CCOCC3)ccc2c1`, which growth inhibition is on record?
Its growth inhibition is -22.8%.

For `CC(=O)OCC1C(=O)OCC1C(=O)N1Cc2cc3ccccc3nc2C1` (stereo not drawn), which growth inhibition is on record?
Its growth inhibition is 31.2%.

For `Clc1ccc(C2=CSC3=NCCN23)cc1`, which growth inhibition is on record?
The growth inhibition was 16.4%.

With `C=C(C)C(C)(C)n1[nH]c(=O)n(-c2ccccc2)c1=O` as the molecule, how does the growth inhibition read?
The growth inhibition was -13.4%.

With `CN1CCN(S(=O)(=O)C(c2ccccc2)C2(O)CCCCC2)CC1` (stereo not drawn) as the molecule, how does the growth inhibition read?
The growth inhibition was -8.15%.

With `COc1ccc(NC(=O)C(=O)Cc2nc3ccc([N+](=O)[O-])cc3[nH]c2=O)c(OC)c1` as the molecule, how does the growth inhibition read?
Its growth inhibition is 6.15%.

With `COc1cc(NC(=O)CCN2CCOCC2)c2ncccc2c1` as the molecule, how does the growth inhibition read?
Its growth inhibition is 18.9%.

For `CSC(C1c2ccccc2N(C)C2=NC(=O)N(C)C(=O)C21Cl)S(=O)(=O)c1ccc(C)cc1` (stereo not drawn), which growth inhibition is on record?
The growth inhibition was 45.4%.

Which growth inhibition does the source give for `COc1ccc2nc(NC(=O)C(=O)C(C#N)c3ccc(CC#N)cc3)sc2c1` (stereo not drawn) here?
Its growth inhibition is 0.15%.

Which growth inhibition does the source give for `O=C(c1cccc(Cl)c1)c1cccc2ccccc12` here?
The growth inhibition was 41.9%.

With `CN=C1N[N+]2=CCCCC2S1` (stereo not drawn) as the molecule, how does the growth inhibition read?
The growth inhibition was 2.4%.

Which growth inhibition does the source give for `CC(=O)NC1=NC(=O)/C(=C/Cc2cccs2)N1C` here?
Its growth inhibition is -23.8%.

With `CC(=O)[C@H]1CC[C@H]2[C@@H]3CC[C@H]4C[C@@H](OC(c5ccccc5)(c5ccccc5)c5ccccc5)CC[C@]4(C)[C@H]3CC[C@]12C` as the molecule, how does the growth inhibition read?
The growth inhibition was -5.5%.

For `Cc1nn(C(=O)c2ccccn2)c(-c2ccccc2)c1N=Nc1ccc(S(=O)(=O)Nc2ncccn2)cc1`, which growth inhibition is on record?
The growth inhibition was 1.5%.

Which growth inhibition does the source give for `c1ccc(-c2nc3c(N4CCOCC4)ncnc3o2)cc1` here?
The growth inhibition was -4.8%.

With `CC(=O)Nc1cc(F)c(N=Nc2ccc([N+](=O)[O-])cc2)c(F)c1` as the molecule, how does the growth inhibition read?
The growth inhibition was -28.1%.

For `CCCCCCCCCCOc1ccc(OCCCCCCCCC)cc1`, which growth inhibition is on record?
Its growth inhibition is -2.3%.

Which growth inhibition does the source give for `O=C1OC2=C(CCCCC2)C(N2CCCCC2)C12SCCCS2` (stereo not drawn) here?
The growth inhibition was -3.25%.

Which growth inhibition does the source give for `O=C(CSSCC(=O)Nc1ccccc1O)Nc1ccccc1O` here?
The growth inhibition was 27.2%.

For `COc1ccc(/C=C2/C[N+](C)(C)C/C(=C/c3ccc(OC)cc3)C2=O)cc1`, which growth inhibition is on record?
Its growth inhibition is 16.4%.

With `Nc1nc2c(C(=O)c3ccco3)nnn2c2cccc(Cl)c12` as the molecule, how does the growth inhibition read?
The growth inhibition was 8.95%.

For `Nc1cc(S(=O)(=O)O)nc(N)[n+]1[O-]`, which growth inhibition is on record?
Its growth inhibition is -13.3%.

Which growth inhibition does the source give for `c1cc(CCc2ccncc2)ccn1` here?
Its growth inhibition is 1.3%.

For `CN(C)CCn1c(CO)nc2c1c(=O)n(C)c(=O)n2C`, which growth inhibition is on record?
The growth inhibition was 0.1%.

Which growth inhibition does the source give for `CC(C)=CCC(C)C` here?
Its growth inhibition is -12.6%.

Which growth inhibition does the source give for `COc1ccc(/C=C\c2cc(OC)c(OC)c(OC)c2)cc1OC(=O)CC(N)C(=O)O` (stereo not drawn) here?
The growth inhibition was -1.55%.

With `Cc1ccc(S(=O)(=O)CCC(=O)c2ccc([N+](=O)[O-])cc2)cc1` as the molecule, how does the growth inhibition read?
The growth inhibition was 3.05%.

For `CC1CCC(C(=O)O)CC1` (stereo not drawn), which growth inhibition is on record?
The growth inhibition was -0.85%.

For `COc1ccc(C)c2c1CCCC2`, which growth inhibition is on record?
Its growth inhibition is -6.8%.

Which growth inhibition does the source give for `O=C(N/C(=C\c1ccccc1)C1Nc2ccccc2C(=O)O1)c1ccccc1` (stereo not drawn) here?
The growth inhibition was -8.95%.

Which growth inhibition does the source give for `Nc1cc(Br)cc2c1-c1ccc(Br)cc1C2=O` here?
The growth inhibition was 5.15%.
